Assay results reported in PubChem BioAssay AID1304 (The Scripps Research Institute Molecular Screening Center, 2008).
Screen size: about 220,000 compounds; about 800 (0.36%) were called active. This excerpt belongs to a sample that is enriched for actives. A number with no mark means an inactive call. Cut-off read from the data, not from the text of the source: active = activation above about 33% (passing the limit was not always enough); inactive = the rest.

What follows are compounds tested against Neuropeptide Y receptor type 1 (Homo sapiens) (UniProt P25929) (assay: activation enhancers of human NPY-Y1 – cell-based, primary screen (AID 1304;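 note: cells stimulated with NPY at EC10 then isoproterenol at EC100; 0% = low agonist plus stimulus and 100% = saturating agonist plus stimulus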)). Conditions: NPY-Y1 expressing cells, potentiator/agonist activation; at 3.6 µM; active compounds read high.
Sequence of Neuropeptide Y receptor type 1 (Homo sapiens) (P25929 whole entry, looked up): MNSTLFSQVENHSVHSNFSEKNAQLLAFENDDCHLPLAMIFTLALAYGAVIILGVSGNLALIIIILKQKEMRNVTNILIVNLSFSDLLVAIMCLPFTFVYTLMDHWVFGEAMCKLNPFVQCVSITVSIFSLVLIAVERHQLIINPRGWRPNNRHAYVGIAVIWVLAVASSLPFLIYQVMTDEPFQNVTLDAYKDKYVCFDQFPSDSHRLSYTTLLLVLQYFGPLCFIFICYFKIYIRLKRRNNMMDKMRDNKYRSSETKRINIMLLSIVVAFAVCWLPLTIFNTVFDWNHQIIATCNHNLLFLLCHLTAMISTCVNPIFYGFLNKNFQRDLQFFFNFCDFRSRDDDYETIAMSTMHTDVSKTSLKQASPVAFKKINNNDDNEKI
In the case of `O=C(Nc1ccc2c(c1)CCC2)c1cccc(S(=O)(=O)Nc2ccccc2Cl)c1`, the activation is reported as 54.9% (active). For `Cc1cc(C)c(NC(=O)c2oc3ccccc3c2COc2ccccc2)c(C)c1`, the activation was -49.2%. Work on `CC(O)c1nc2c(c(=O)n(C)c(=O)n2C)n1C` (stereo not drawn) yielded an activation of 11.7%. With `S=c1[nH]nc(-c2cc(-c3ccsc3)n[nH]2)n1-c1ccccc1` the activation was -8.71%. `COC(=O)c1cc(S(=O)(=O)N2CCC(C(N)=O)CC2)oc1C` gave an activation of -1.47%. `Nc1nc(SCc2ccc([N+](=O)[O-])cc2)c2ncn(C3OC(CO)C(O)C3O)c2n1` (stereo not drawn) showed an activation of -25.4%. In the case of `O=c1c(-c2ccccc2)coc2cc(O)ccc12`, the activation is reported as 2.99%. For `CCn1c2ccccc2c2cc(NC(=O)Nc3ccc([N+](=O)[O-])cc3C)ccc21`, the activation was 45.6% (active). Compound `CCC(C)Cn1c(O)cc2nn(-c3nc4ccccc4s3)c(=O)c-2c1C` (stereo not drawn) has an activation of 13.9%. With `COc1ccc(C2c3[nH]c4ccccc4c3CCN2CCCn2cccn2)cc1C` (stereo not drawn) the activation was -23.6%. `CC(=O)c1ccc(-c2nnc(CCC(=O)N(C)Cc3cnc4ccccn34)o2)s1` was tested, and the activation was 10.1%. With `COCCCNC(NC(=O)c1ccc(OC)cc1)C(Cl)(Cl)Cl` (stereo not drawn) the activation was 15.6%. `O=[N+]([O-])c1ccc(N2CCN(CC(O)COc3ccccc3)CC2)cc1` (stereo not drawn) gave an activation of 20.4%. Work on `O=C(CCCN1C(=O)c2ccccc2C1=O)Oc1ccc(Cl)cc1` yielded an activation of -9.31%. Work on `CC1=NNC(=O)C1CCC(=O)N/N=C\c1cccc(Cl)c1` (stereo not drawn) yielded an activation of 4.52%. Work on `CCOc1ccc(C(=O)NC(=S)Nc2ccc(NC(=O)C(C)C)cc2)cc1[N+](=O)[O-]` yielded an activation of -12.8%. For `C#CCOCCOCCOCCNc1nc(N2CCN(C(=O)[C@H](Cc3ccc(O)cc3)n3cc(C(N)CC(C)C)nn3)CC2)nc(N2CCN(C(=O)[C@H](CCC(=O)O)n3cc(C(N)[C@H](C)CC)nn3)CC2)n1` (stereo partly drawn), the activation was -15%. `CCOC(=O)c1c(C)nc2c(c1C)c(=O)oc1ccccc12` was tested, and the activation was -22%. Compound `Cc1cc(Cl)ccc1NC(=S)NCCCN1CCCC1=O` has an activation of 3.39%. For `O=C(/C=C/c1cnc2ccccc2n1)NC1CCCCCC1`, the activation was -3.45%. `CC(C)(O)C#Cc1ccc(C(=O)N2CCC(C(N)=O)(N3CCCCC3)CC2)cc1` gave an activation of 4.73%. `CC(C)(C)CC(C)(C)NCC(O)COCCOc1ccc(Br)cc1` (stereo not drawn) was tested, and the activation was -16.3%. `CCOC(=O)c1cnc2ccc(F)cc2c1Nc1ccc2c(c1)OCCO2` gave an activation of -7.89%. `Nc1c(-c2cccc(Cl)c2)cnn1-c1cccc([N+](=O)[O-])c1` gave an activation of 43.2%. With `CC(=O)N1CC[n+]2c(-c3ccc([N+](=O)[O-])cc3)csc21` the activation was 13.5%. Work on `Cc1ccccc1NC(=O)NNC(=O)OC(C)(C)C` yielded an activation of -4.21%. In the case of `COc1ccc(C(=O)C2CCCN(Cc3cccn3-c3ccccn3)C2)c(C)c1` (stereo not drawn), the activation is reported as 79.6% (active). Work on `CCN(CC)CC(=O)c1c[nH]c2ccc(OC)cc12` yielded an activation of -5.01%. `Cc1ccc(OCC(O)CN2CCN(CC(O)COc3ccc(C)cc3Cl)CC2)c(Cl)c1` (stereo not drawn) was tested, and the activation was 6.61%. In the case of `CC(C)OP(=O)(OC(C)C)C(Nc1ccccc1)c1cccc([N+](=O)[O-])c1` (stereo not drawn), the activation is reported as 6.2%. `CSc1nc(-c2ccco2)nn1C(=O)c1ccccc1Cl` was tested, and the activation was 56.1% (active). In the case of `O=C(Nc1nnc(Cc2ccc(Cl)cc2)s1)c1ccncc1`, the activation is reported as -10.8%. In the case of `Cc1cc(C)c(NC(=O)C[N+](C)(C)CC(O)COc2cccc3ccccc23)c(C)c1` (stereo not drawn), the activation is reported as 86.4% (active). Compound `C#CCOCCOCCOCCNc1nc(N2CCN(C(=O)C(Cc3ccc(O)cc3)n3cc(C(N)CC(C)C)nn3)CC2)nc(N2CCN(C(=O)C(Cc3ccc(O)cc3)n3cc(C(N)C(C)CC)nn3)CC2)n1` (stereo not drawn) has an activation of 11.7%. `COc1cccc(CNC(=O)CCC2CCCN(Cc3ccc(OC(F)F)cc3)C2)c1` (stereo not drawn) showed an activation of 4.57%. With `CC1=C/C(=N\S(=O)(=O)c2ccccc2)C(C(C)C)=CC1=O` the activation was 2.13%. For `O=C(COc1ccc([N+](=O)[O-])cc1)Nc1ccc(N2CCCC2)cc1`, the activation was -4.81%. `O=C(Nc1ccccc1C(F)(F)F)c1cc(-c2ccc(O)cc2)on1` was tested, and the activation was 42.6% (active). For `Cc1cc([N+](=O)[O-])c(NC2CCCCC2)c([N+](=O)[O-])c1`, the activation was -19.9%. `NC(=O)CC[C@@H]1NC(=O)[C@H](CO)NC(=O)c2cc([N+](=O)[O-])cc(I)c2NCC[C@@H](C(N)=O)NC1=O` was tested, and the activation was -22.3%. With `Cc1cccc(C)c1Nc1c(-c2ccccc2O)nc2ncccn12` the activation was 80.8% (active). With `O=c1[nH]oc(O)c1-c1ncc(C(F)(F)F)cc1Cl` the activation was 7.56%. `Cc1ccc(OCC(=O)c2cc(C)n(Cc3ccco3)c2C)c([N+](=O)[O-])n1` gave an activation of 1.91%. With `O=C(Nc1cccc(S(=O)(=O)N2CCCCC2)c1)c1ccc2c(c1)OCO2` the activation was -8.28%. `O=C(Nc1cccc(S(=O)(=O)Nc2ccc(Cl)cc2)c1)c1ccc2c(c1)OCCO2` was tested, and the activation was 43.8% (active). For `COc1cccc2sc(N(CCCN(C)C)C(=O)C(c3ccccc3)c3ccccc3)nc12`, the activation was 103% (active). `Cc1cc(-c2nnc(CCC(=O)NC(c3ccccc3)c3ccccc3)o2)no1` gave an activation of -1.1%. For `CC(=O)NCC(O)c1ccc([N+](=O)[O-])cc1` (stereo not drawn), the activation was -3.81%. For `CCCCN1C(=S)NC[C@@H]1C(C)CC` (stereo partly drawn), the activation was -11.4%. For `COC(=O)c1c(C(=O)OC)c2n(c1C)CCS2`, the activation was -0.93%. Work on `O=C(Nc1ccc(F)cc1F)N1CCCN(CCOc2ccccc2)CC1` yielded an activation of 4.67%. Compound `C/C(=N\NC(=O)c1ccc(CSc2nc(C)cc(C)n2)cc1)C1CCCCC1` has an activation of 1.93%. `COC(=O)C1=C(C(=O)OC)C2(OC1c1ccc(Br)cc1)C(=O)c1ccccc1C2=O` (stereo not drawn) showed an activation of 2.63%. Compound `Cc1ccc(C)c(Cn2cnc3c(oc4ccccc43)c2=O)c1` has an activation of -12.5%. Work on `Cc1nnc(SCC2=C(C(=O)O)N3C(=O)C(NC(=O)Cn4nc(C)c(Cl)c4C)C3SC2)s1` (stereo not drawn) yielded an activation of -9.62%. Work on `Cc1nnc(SC(C(=O)c2ccccc2)c2ccccc2)[nH]c1=O` (stereo not drawn) yielded an activation of -19.4%. Compound `COc1ccc(/C=N/NC(=O)Nc2ccc3nsnc3c2)c(OC)c1` has an activation of 7.9%. `Cc1nnsc1C(=O)N/N=C/c1ccccc1Cl` gave an activation of -6.23%. In the case of `CN(C)Cc1c(O)ccc2occ(C(O)c3ccccc3)c12` (stereo not drawn), the activation is reported as 105% (active). `Cc1nccn1CC(=O)N/N=C/c1ccc(O)c(O)c1` showed an activation of 2.53%. With `O=C(CCn1ccc([N+](=O)[O-])n1)Nc1nccs1` the activation was 7.17%. In the case of `Cc1ccc(C(=O)N2CCN(C(=O)N3CCOCC3)CC2)cc1`, the activation is reported as -5.88%. In the case of `CCSc1sc(CC)cc1C=O`, the activation is reported as -2.95%. In the case of `O=C(Nc1ccc2c(c1)CCC2)c1cccc(S(=O)(=O)N2CCN(c3ccc(F)cc3)CC2)c1`, the activation is reported as 24.4%. With `O=[N+]([O-])c1cc(Cl)cc(/C=N/NC(=S)Nc2cc(S(=O)(=O)N3CCOCC3)ccc2Cl)c1O` the activation was 77.5% (active). For `N#Cc1ccc(C(=O)Nc2nc(-c3cccs3)c(C(=O)C(F)(F)F)s2)cc1`, the activation was 45.4% (active). With `CS(=O)(=O)n1nc(-c2ccco2)nc1N` the activation was -9.25%. With `CN(c1ccccc1)S(=O)(=O)c1cccc(NC(=O)Cc2c(F)cccc2Cl)c1` the activation was -12%. With `Cc1cnc(C(=O)OCC(=O)N2CCc3ccccc32)cn1` the activation was -19.3%. Compound `Cc1ccc(-c2ccc(/C=C(\C#N)C(N)=S)o2)c([N+](=O)[O-])c1` has an activation of 8.63%. `C[C@@H]1NC(=O)c2cc([N+](=O)[O-])cc(F)c2NCCC[C@@H](C(N)=O)NC(=O)[C@H](CC(N)=O)NC1=O` gave an activation of 3.2%. `O=C(CSc1nnc(-c2ccncc2)n1-c1ccc(Cl)cc1)Nc1ccc(C(=O)O)cc1` was tested, and the activation was -5%. Work on `O=C(CN1C(=O)CC(c2ccccc2)S(=O)(=O)c2ccccc21)NC1CCCC1` (stereo not drawn) yielded an activation of -1.33%. Work on `O=C(NCc1ccccc1)C1=C[C@@H](c2ccc(C(F)(F)F)cc2)C[C@@H](OCc2ccc(CO)cc2)O1` yielded an activation of -2.07%. Compound `OC(COCc1ccco1)CN1CCN(c2ccccc2)CC1` (stereo not drawn) has an activation of 9.46%. Work on `Cc1cccc(C)c1OCC(O)CN1CCCCC1` (stereo not drawn) yielded an activation of 1.8%. For `Cc1ccc(C)c(NC(=O)CSc2nc3c(oc4ccccc43)c(=O)n2-c2ccccc2)c1`, the activation was -11.9%. With `CN(C)CCCN(C(=O)COc1ccccc1)c1nc2c(Cl)cccc2s1` the activation was -13.9%. For `CC(=O)NC(=S)NNC(=O)c1ccc(Br)cc1`, the activation was -6.38%. Work on `CCOc1ccc2c(=O)c(-c3ccc4c(c3)OCCCO4)c(C)oc2c1` yielded an activation of 2.42%. `O=C(CC1SCCNC1=O)Nc1ccc(Cl)c(Cl)c1` (stereo not drawn) gave an activation of 8.97%. `Cc1cc(C)cc(OCC(=O)NCc2cc(C)nc3ccccc23)c1` was tested, and the activation was 0.39%. With `Cc1cc(NC(=O)COC(=O)COc2ccc(Cl)cc2C)c([N+](=O)[O-])cc1C` the activation was -0.92%. In the case of `CC1CCCCC1NC(=O)CN1CCC(O)(c2ccc3c(c2)OCO3)CC1` (stereo not drawn), the activation is reported as 3.89%. Work on `C/C(Cc1ccccc1)=N\NC(=O)CNC(=O)c1ccccc1Cl` yielded an activation of -3%. `CN1C(=O)c2ccccc2C(C(=O)NCCCN2CCCC2)C1c1c[nH]c2ccccc12` (stereo not drawn) was tested, and the activation was 51.1% (active). For `COc1cccc2cc(S(=O)(=O)c3ccc(C)cc3)/c(=N/NS(=O)(=O)c3ccc(C)cc3)oc12`, the activation was 2.71%. `O=C(Nc1ccccc1)Nc1ccc(C(F)(F)F)cn1` gave an activation of 5.1%. Work on `CCOC(=O)c1ccc(NC(=O)C2CC(=O)Nc3nc4ccccc4n32)cc1` (stereo not drawn) yielded an activation of 2.63%. `CCNS(=O)(=O)c1ccc(NC(=O)Nc2cccc(C(F)(F)F)c2)cc1` was tested, and the activation was 47.1% (active). Compound `CCCCNC(=O)C1CCC(CNS(=O)(=O)c2ccc(NC(C)=O)cc2)CC1` (stereo not drawn) has an activation of -15.8%. For `O=C(/C=C/c1ccc(OCc2c(F)cccc2Cl)cc1)N1CCOCC1`, the activation was -15.1%. For `Cc1noc(COc2ccccc2OCC(O)CNC(C)(C)C)n1` (stereo not drawn), the activation was 111% (active).
